Here are results for 10 compounds from PubChem BioAssay (NCATS).

A short description of experiment [1]: qHTS profiling for inhibitors of Plasmodium falciparum (3D7) proliferation (AID 743322).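 Also: infected erythrocytes exposed to compound for 72 h before lysis; 100% = DMSO vehicle wells and 0% = 0.29 µM artemisinin.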 To be noted: P. falciparum 3D7 proliferation; at 28.7 µM (top of the series). Put shortly:
(§1)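 Parasite DNA was quantified by SYBR Green I fluorescence (ex 485, em 535 nm) after overnight lysis in saponin/Triton buffer at room temperature. Cultures at 0.3% parasitemia and 2.5% hematocrit were first exposed to compound for 72 h at 37 C; signals were normalised to artemisinin (0.29 uM) and vehicle wells.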

Experiment [2] can be described thus: qHTS profiling for inhibitors of Plasmodium falciparum (DD2) proliferation (AID 743323). The following applies: lower = more inhibition; at 28.7 µM (top of the series). The method in brief: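 Parasite proliferation measured via DNA-dye fluorescence, as uninfected erythrocytes lack DNA. Cultures at 0.3% parasitemia and 2.5% hematocrit incubated 72 h with compound; signal scaled between vehicle and 0.29 uM artemisinin wells.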

Experiment [3] in a line: qHTS profiling for inhibitors of Plasmodium falciparum (HB3) proliferation (AID 743324; active = well fitted curve in the direction sought with a large enough effect; an effect the other way counts as inactive or inconclusive;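 also: 100% = DMSO vehicle wells and 0% = artemisinin-treated control wells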). The following applies: Plasmodium falciparum HB3 blood-stage proliferation; at 28.7 µM (top of the series). Put shortly:
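SYBR Green fluorescence (485 ex/535 em) of lysed cultures, incubated overnight at room temperature in the dark, quantifies parasite DNA. Infected erythrocytes at 0.3% parasitemia and 2.5% hematocrit were exposed 72 h; values normalized to DMSO and 0.29 uM artemisinin controls.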

A short description of experiment [4]: qHTS profiling of the MIPE4 collection as inhibitors of Plasmodium falciparum (3D7) proliferation (AID 743344). To be noted: P. falciparum 3D7 in erythrocytes, SYBR Green DNA fluorescence, 72 h; at 28.5 µM (top of the series) unless noted. The method in brief: as §1
Experiment [5] can be described thus: qHTS profiling of the MIPE4 collection as inhibitors of Plasmodium falciparum (DD2) proliferation (AID 743345). To be noted: P. falciparum Dd2 in erythrocytes, SYBR Green DNA, 72 h; at 28.5 µM (top of the series) unless noted. The method in brief: as §1
The nature of experiment [6]: qHTS profiling of the MIPE4 collection as inhibitors of Plasmodium falciparum (DD2) proliferation (Rep 2) (AID 743346). To be noted: P. falciparum Dd2 in erythrocytes, SYBR Green DNA, 72 h; at 28.5 µM (top of the series) unless noted. Put shortly: as §1
The nature of experiment [7]: High-throughput drug toxicity screening in the BPDCN cell line Gen2.2 (AID 1224824).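 Also: cells exposed to compounds for 48 h before reading.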 To be noted: Gen2.2 BPDCN cells; at 45.8 µM (top of the series) unless noted. The method in brief: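 Seed 500 exponentially growing Gen2.2 cells/well; add compounds by pin tool; incubate 48 h, 37 °C, 5% CO2; add CellTiter-Glo, 15 min RT; read luminescence. % activity vs DMSO (100%) and bortezomib (0%).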

Experiment [8] can be described thus: High-throughput drug toxicity screening in the BPDCN cell line Cal-1 (AID 1224825). The following applies: Cal-1 BPDCN cell viability, qHTS; at 45.8 µM (top of the series) unless noted. The method in brief:
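Viability of the BPDCN line Cal-1 is measured as ATP-based luminescence (CellTiter-Glo) following 48 h incubation with compounds. Percent activity uses DMSO-treated wells as 100% and 9.2 uM bortezomib as 0%.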

Experiment [9] is described as follows: qHTS assay for measurement of the activity of small molecule inhibitors on Zika virus induced Caspase-3 activity in human iPSC derived neural progenitor cells (hNPCs) (AID 1224857; active = well fitted curve in the direction sought with a large enough effect; an effect the other way counts as inactive or inconclusive; also: nearly all actives have a fitted effect of over 65% in size; also: potency is read from the fitted curve at half-maximal effect). Put shortly: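 hNPCs seeded 350 cells/well, cultured 16–20 h; compounds added 1 h before ZIKV (2 FFU/cell), 37 C 6 h. Caspase-Glo 3/7 luminescence after 30 min RT; % inhibition from induction scaled to uninfected (0%) and infected (100%) wells.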

Experiment [10] in a line: qHTS assay for measurement of the activity of small molecule inhibitors on Zika virus induced Caspase-3 activity in human astrocytoma cells (AID 1224859; active = well fitted curve in the direction sought with a large enough effect; an effect the other way counts as inactive or inconclusive;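 also: plate controls were ZIKV-infected untreated cells for no effect and uninfected cells for full effect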). Put shortly:
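Luminescence read-out (Caspase-Glo 3/7, 30 min RT) of caspase activity in SNB-19 cells infected 6 h with ZIKV, 2 FFU/cell, after 1 h compound pretreatment; % inhibition from induction normalised to uninfected (0%) and infected (100%) wells.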

Experiment [11] in a line: qHTS Assay for Identifying Gametocytocidal Compounds (AID 743244; active = well fitted curve in the direction sought with a large enough effect; an effect the other way counts as inactive or inconclusive; also: potency is read from the fitted curve at half-maximal effect;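 as to max response: % is scaled to controls: 0 for no effect and ±100 for the full control effect; actives lower the fluorescent signal which means gametocytes are killed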). The following applies: P. falciparum 3D7 stage III-V gametocytes, alamarBlue, 72 h; max response: stronger effect = lower value. Put shortly: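 P. falciparum 3D7 stage III–V gametocytes (20,000 cells/well) were exposed to compounds for 72 h at 37 °C, 5% CO2. AlamarBlue was then added for 24 h; decreased resorufin fluorescence (Ex 525/Em 598 nm) indicated loss of viability.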

A short description of experiment [12]: qHTS profiling of the MIPE4 collection as inhibitors of Plasmodium falciparum (HB3) proliferation (AID 743347).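 Also: plate controls were DMSO vehicle wells for no effect and artemisinin wells for full effect.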 To be noted: P. falciparum HB3 in erythrocytes, SYBR Green DNA, 72 h; at 28.5 µM (top of the series) unless noted. The method in brief:
as §1

Inconclusive results are not listed. Calls of active or inactive are those of the source. Unless noted, no rule for the calls is given here.

For `c1nc2nc(Nc3ccc(N4CCOCC4)cc3)nc(NC3CCCCC3)c2[nH]1`, in [1], the remaining parasite growth % (stronger effect = lower value) was 4.62%. The activity, percent of control in experiment [2] came out at 13.5%. Besides, the remaining proliferation (% of control), lower = more inhibition in experiment [3] was -0.173%. This compound also had a parasite growth, % of DMSO control in [4] of 12.6%. Besides, the parasite growth remaining, % of DMSO control (lower = more inhibition) in experiment [5] stood at 31.3%. The parasite growth, % of control (lower = inhibition) in [6] came to 10.2%. For the same compound, in experiment [7], the cell viability, % of control (lower = more cytotoxic) was 9.78%. Also, in experiment [8], the viability (% of control) is 8.54%. The Potency result in experiment [9] and in experiment [10] was “inactive” in each case.
For `O=c1[nH]nc(Sc2ncc([N+](=O)[O-])s2)n1-c1ccc2c(c1)OCCO2`, the Potency in experiment [11] was 7.43 µM (active); in experiment [9], 23.5 µM (active). Moreover, the remaining parasite growth % (stronger effect = lower value) in [1] came out at 21%. Moreover, in [3], the remaining proliferation (% of control), lower = more inhibition was found to be 3.82%. The parasite growth, % of DMSO control in experiment [4] amounted to 59.7%. For the same compound, the parasite growth remaining, % of DMSO control (lower = more inhibition) in [5] was 64.7%. For the same compound, the parasite growth, % of control (lower = inhibition) in experiment [6] was 60.1%. Besides, the growth, % of control in experiment [12] is 62.4%. Besides, the cell viability, % of control (lower = more cytotoxic) in [7] came out at 3.22%. The viability (% of control) in [8] stood at 2.62%. Also, in experiment [10], the Potency entry is “inactive”.
Consider `CC[C@H](CO)Nc1nc(NCc2ccccc2)c2ncn(C(C)C)c2n1`, for which, in experiment [11], the max response was -4.23% (inactive). For the same compound, the remaining proliferation (% of control), lower = more inhibition in experiment [3] was determined as 19.5%. For the same compound, the parasite growth, % of DMSO control in experiment [4] was determined as 20%. The cell viability, % of control (lower = more cytotoxic) in [7] came to 11.9%. Besides, the viability (% of control) in experiment [8] was found to be 29.5%. The Potency entry in experiment [9] and in experiment [10] was “inactive” in each case.
As to `CN(C)CC=CC(=O)Nc1cc2c(Nc3ccc(F)c(Cl)c3)ncnc2cc1O[C@H]1CCOC1`, the Potency in experiment [11] is 0.935 µM (active). Moreover, the remaining parasite growth % (stronger effect = lower value) in experiment [1] is -0.281%. In addition, the remaining proliferation (% of control), lower = more inhibition in experiment [3] came to 0.188%. Further, the parasite growth, % of DMSO control in experiment [4] stood at 6.72%. In addition, the parasite growth remaining, % of DMSO control (lower = more inhibition) in [5] was found to be 7.96%. This compound also yielded a parasite growth, % of control (lower = inhibition) in experiment [6] of 9.26%. Besides, in [7], the cell viability, % of control (lower = more cytotoxic) was determined as 6.25%. For the same compound, the viability (% of control) in experiment [8] amounted to 5.7%. For the same compound, the Potency result in experiment [9] and in experiment [10] was “inactive” each time.
As to `CC1(C)OC2=C(C(=O)c3ccccc3C2=O)[C@H](NCc2ccccc2)[C@H]1O`, the Potency in experiment [11] was 0.743 µM (active); in [9], 18.7 µM (active). In addition, in experiment [1], the remaining parasite growth % (stronger effect = lower value) is -2.33%. For the same compound, the remaining proliferation (% of control), lower = more inhibition in experiment [3] is -1.28%. The compound also came in with a parasite growth, % of DMSO control in [4] of 6.23%. The compound also returned a parasite growth remaining, % of DMSO control (lower = more inhibition) in experiment [5] of 7.16%. In addition, in experiment [6], the parasite growth, % of control (lower = inhibition) amounted to 6.48%. Further, in [12], the growth, % of control amounted to 3.94%. Besides, the cell viability, % of control (lower = more cytotoxic) in experiment [7] was 12%. The viability (% of control) in [8] is 8.3%. Moreover, the Potency entry in experiment [10] is “inactive”.
As to `N#Cc1c(O)c2c(-c3ccc(-c4ccccc4O)cc3)csc2[nH]c1=O`, the max response in [11] was 42.7% (inactive). Besides, the remaining parasite growth % (stronger effect = lower value) in experiment [1] was found to be 93.3%. Further, in experiment [3], the remaining proliferation (% of control), lower = more inhibition was found to be 87.6%. The parasite growth, % of DMSO control in experiment [4] amounted to 70.3%. The parasite growth remaining, % of DMSO control (lower = more inhibition) in [5] amounted to 94.8%. For the same compound, the parasite growth, % of control (lower = inhibition) in experiment [6] came out at 47.7%. The same compound displayed a growth, % of control in [12] of 71.1%. Moreover, the cell viability, % of control (lower = more cytotoxic) in experiment [7] came to 185%. Also, the viability (% of control) in experiment [8] was determined as 108%. For the same compound, the Potency result in experiment [9] and in experiment [10] was “inactive” each time.
For `O=C(O)CO.[NH2-].[NH2-].[Pt+2]`, in experiment [11], the max response was -5.78% (inactive). The parasite growth, % of DMSO control in experiment [4] came to 92.3%. In [5], this compound returned a parasite growth remaining, % of DMSO control (lower = more inhibition) of 95.3%. The parasite growth, % of control (lower = inhibition) in experiment [6] was determined as 83.9%. This compound yielded a growth, % of control in experiment [12] of 94.7%. The cell viability, % of control (lower = more cytotoxic) in experiment [7] was 124%. In experiment [8], the viability (% of control) was found to be 100%. Also, the Potency result in experiment [9] and in experiment [10] was “inactive” in each case.
As for `CNC(=O)c1cc(Oc2ccc(NC(=O)Nc3cc(C(C)(C)C)nn3-c3ccc4ncccc4c3)c(F)c2)ccn1`, in experiment [11], the max response is -28.6% (inactive). The remaining parasite growth % (stronger effect = lower value) in experiment [1] is 26.7%. Besides, in [3], the remaining proliferation (% of control), lower = more inhibition came out at 24.1%. Further, the parasite growth, % of DMSO control in [4] was 5.7%. The parasite growth remaining, % of DMSO control (lower = more inhibition) in experiment [5] was 15.5%. The parasite growth, % of control (lower = inhibition) in experiment [6] turned out to be 10.2%. In [12], the growth, % of control worked out at 9.48%. In [7], the cell viability, % of control (lower = more cytotoxic) is 5.59%. Further, the viability (% of control) in [8] turned out to be 7%. The Potency result in experiment [9] and in experiment [10] was “inactive” each time.
For `C#Cc1cccc(Nc2ncnc3cc(OC)c(OCCCCCCC(=O)NO)cc23)c1`, in experiment [11], the Potency is 1.71 µM (active). Besides, the remaining parasite growth % (stronger effect = lower value) in experiment [1] was -1.67%. The remaining proliferation (% of control), lower = more inhibition in experiment [3] was -0.395%. The compound further returned a parasite growth, % of DMSO control in experiment [4] of 5.53%. The same compound came in with a parasite growth remaining, % of DMSO control (lower = more inhibition) in [5] of 6.37%. In [6], this compound displayed a parasite growth, % of control (lower = inhibition) of 11.2%. Besides, the cell viability, % of control (lower = more cytotoxic) in experiment [7] amounted to 44.2%. In addition, the viability (% of control) in experiment [8] came to 3.6%. Besides, the Potency result in experiment [9] and in experiment [10] was “inactive” in each case.
Regarding `O=C(Nc1cc(C(F)(F)F)cc(C(F)(F)F)c1)c1cc(Cl)ccc1O`, the remaining parasite growth % (stronger effect = lower value) in experiment [1] was -1.15%. The compound also returned an activity, percent of control in experiment [2] of 0.0029%. The remaining proliferation (% of control), lower = more inhibition in [3] is -0.617%. Also, the parasite growth, % of DMSO control in experiment [4] was determined as 5.26%. In addition, the parasite growth remaining, % of DMSO control (lower = more inhibition) in experiment [5] worked out at 6.62%. The same compound registered a growth, % of control in experiment [12] of 5.57%. In experiment [7], the cell viability, % of control (lower = more cytotoxic) is 7.43%. Moreover, the viability (% of control) in experiment [8] is 2.38%. Further, the Potency result in experiment [9] and in [10] was “inactive” in each case.
